Screening data deposited in PubChem by National Center for Advancing Translational Sciences (NCATS).
IL1B secr inh = blocks inflammasome-driven IL-1 beta release | activity change, % at 57.5 µM | 360,000 compounds, 4.7% hits | THP-1 LPS/ATP IL-1B secretion, AlphaLISA, 16 h; hits give low values; in the data active = activity change below about -50%; inconclusive = mostly about -30% to -49%
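Secreted IL-1B measured by AlphaLISA bead assay after 16 h compound exposure of THP-1 cells; compounds (final up to 57.5 uM) added 1 h before LPS (250 ng/mL) and ATP (1.25 mM) stimulation; lower signal means less secretion.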
DT40 TDP1 no CPT = qHTS for Inhibitors of human tyrosyl-DNA phosphodiesterase 1 (TDP1): qHTS in cells in absence of CPT | DT40 Tdp1-/- hTDP1 cells, no CPT, ATP luminescence, 48 h | Potency, µM (doses to about 46.2 µM), usual class: inhibitors | 420,000 compounds, 15% hits | AID 686978, 2013; note: nearly all actives have a fitted effect of over 55% in size
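Cells were dispensed at 400 per well, compounds added by pin tool, plates incubated ≥48 hr at 37 °C, then CellTiter-Glo added for 30 min at room temperature before luminescence reading. Line: DT40 Tdp1-/- complemented with hTDP1; camptothecin omitted.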
TDP1 cell CPT = DT40-hTDP1 cell growth loss with CPT; Potency, µM (highest dose often 46.2 µM), hits mostly inhibitors; chicken DT40 Tdp1-/-;hTDP1 cells + 20 nM CPT, ATP luminescence, 48 h; AID 686979; 420,000 compounds, 12% hits; note: nearly all actives have a fitted effect of over 55% in size
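Chicken DT40 Tdp1-/- cells complemented with human TDP1, 400 cells/well, exposed to compounds plus 20 nM camptothecin for at least 48 h at 37 C; viability read as ATP content by CellTiter-Glo luminescence.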
HT1080NT lethal = kills 2HG-producing HT-1080-NT fibrosarcoma cells; HT-1080-NT fibrosarcoma viability, CellTiter-Glo ATP luminescence, 48 h; 360,000 compounds, 1.6% hits; AID 686970; Potency, µM (top dose mostly 46.1 µM), most hits filed as cytotoxic;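 note: NT is the 2HG producing partner of a matched IDH1 knockdown line; nearly all actives have a fitted effect of over 55% in size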
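Compounds were tested in concentration-response format on HT-1080-NT cells for 48 hours at 37 degrees C. Cell viability came from CellTiter-Glo luminescence; curves were classified by r2, response magnitude and activity.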
HT1080 IDH1KD tx = kills HT-1080 cells with IDH1 knockdown; HT-1080 IDH1 knockdown viability, ATP luminescence, 48 h; Potency, µM (top dose mostly 46.1 µM), most hits filed as cytotoxic; 360,000 compounds, 2% hits; AID 686971
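Luminescent ATP read-out (CellTiter-Glo, 10 min at room temperature) after 48 h compound exposure at 37 °C gave viability of IDH1-knockdown HT-1080 cells. Activity was normalised to DMSO and cell-free wells, then fitted as concentration-response curves.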
A number is an active result; i = inactive; ? = inconclusive; nt = no result shown; [ ] = remark or other dose. Rows were chosen to be rich in hits. Some 19% of all compounds tested hit in one or more screens of this group. Unless noted, calls come from the whole dose curve; as a rule, active = well fitted curve in the direction sought with a large enough effect; inconclusive = small, poorly fitted or top-dose-only effect, or another doubt; inactive = no such curve, though single readings can be large; an effect the other way counts as inactive or inconclusive.

SMILES	IL1B secr inh	DT40 TDP1 no CPT	TDP1 cell CPT	HT1080NT lethal	HT1080 IDH1KD tx
CC(C)CCn1nnnc1CN1CCN(c2ccccc2)CC1	i	i	i	i	i
CCOC(=O)c1cc(-c2ccc(F)cc2)n(CCC(=O)NC2CCCCC2)c1C	nt	15µM	15µM	nt	nt
O=C(Nc1cccc(S(=O)(=O)NCc2ccco2)c1)c1cccc(Cl)c1	i	?	?	i	i
CCOc1ccc(CNc2nc3ccccc3n2CCN2CCOCC2)cc1	i	20.6µM	?	i	i
Cc1ccc(S(=O)(=O)N2CCCCC2CCNC(=O)C(=O)NCc2cccnc2)cc1 (centres undefined)	i	18.4µM	20.6µM	?	?
CC(/C=N\N1CCN(Cc2ccc(C)cc2)CC1)=C\c1ccccc1	i	i	i	i	i
O=C(NCC1CCCO1)C(=O)N/N=C/c1ccc(OCc2ccccc2Cl)cc1 (centres undefined)	i	i	i	i	i
CC(=O)Oc1ccc(Cn2c(C)c(C(=O)NCCC#N)sc2=O)cc1	i	?	?	i	i
CCC(=O)N1c2ccccc2CC1C(=O)NCCc1ccc(Cl)cc1 (centres undefined)	nt	i	i	nt	nt
O=C(Nc1ccc(S(=O)(=O)NC2=NCCCCC2)cc1)c1ccc(Cl)cc1Cl	i	i	i	i	i
COc1cc(OC)c(NC(=O)CCNC(=O)Cn2cnc3ccccc3c2=O)cc1Cl	i	?	18µM	i	i
COc1cc(/C=C/C(=O)Nc2cc(C(F)(F)F)ccc2Cl)cc(OC)c1OC	-57	26µM	?	i	?
O=C(NCc1cccc(OC(F)(F)F)c1)c1ccc2c(c1)S(=O)(=O)c1cc(Cl)ccc1C2=O	i	i	i	i	i
CC1CC(C)CN(C(=S)SCc2nc(N)nc(Nc3ccccc3)n2)C1 (centres undefined)	i	?	?	?	33µM
CCOC(=O)C1=C(CS(=O)(=O)c2ccc(F)cc2)NC(=O)NC1c1ccc(O)c(O)c1 (centres undefined)	i	i	i	i	i
CCOC(=O)Cc1csc(NC(=O)COc2ccc(C)cc2)n1	i	?	?	i	i
CSc1ccc(C(=O)Nc2cc(S(=O)(=O)N3CCOCC3)ccc2N2CCOCC2)cc1[N+](=O)[O-]	i	i	i	i	i
O=c1[nH]c2cc3c(cc2cc1C(c1nnnn1C1CCCC1)N1CCCc2ccccc21)OCCO3 (centres undefined)	i	i	i	i	i
O=C(NNc1ccccc1C(F)(F)F)c1sccc1Cl	nt	?	?	i	i
CC(=O)Nc1ccc(C2=NN(c3ccccc3)C(c3ccccc3)C2)cc1 (centres undefined)	i	23µM	?	i	i
CN(C(=O)c1ccccc1Cl)c1ccccc1C(=O)NCCc1ccccc1	i	?	?	i	i
Cc1ccc(S(=O)(=O)N2C[C@]3(O)C[C@@H]4C(=O)N(c5ccccc5)C(=O)[C@@H]4C[C@]3(OC(=O)NCc3ccco3)C2)cc1	i	i	i	i	i
CCCCNC(=O)C1(C)CCN1C(=O)c1cc2ccccc2s1 (centres undefined)	i	?	?	i	i
COc1ccc(S(=O)(=O)NCc2nc(N3CCCC3)c3cccc(C)c3n2)cc1OC	nt	i	i[9.04 µM]	nt	nt
O=C(COCC(=O)Nc1cccc(C(F)(F)F)c1)Nc1cccc(C(F)(F)F)c1	?	25.9µM	?	?	?
SMILES	IL1B secr inh	DT40 TDP1 no CPT	TDP1 cell CPT	HT1080NT lethal	HT1080 IDH1KD tx
CC(=O)Nc1ccc(S(=O)(=O)N2CCN=C2SCc2ccc([N+](=O)[O-])cc2)cc1	i	7.3µM	12µM	?	?
CC(=O)c1ccccc1NC(=O)CSc1nc2ccccc2c(=O)n1CCCN1CCOCC1	i	?	?	i	?
CC1=NN(/C(=N\c2nnc(C)s2)Nc2ccc(C)cc2)[C@H](c2ccc(C)cc2)S1	i	?	?	i	i
O=C(Nc1ccccc1)C1=C[C@H](c2csc3ccccc23)C[C@H](OCCCCO)O1	i	?	?	i	i
COc1ccc(NC(=S)N(CCc2c(C)[nH]c3ccc(C)cc23)Cc2cccs2)cc1	-56	?	16µM	i	?
CCOC(=O)c1cc2c(=O)n3ccccc3nc2n(Cc2ccco2)c1=NC(=O)c1cccc(OC)c1	-55	?	?	i	i
COC(=O)c1sc(-c2ccc(C(C)(C)C)cc2)cc1NC(=O)CCC(=O)O	i	?	16µM	i	i
CC(C)(C)OC(=O)Nc1ncnc2c1ncn2C1OC(CO)C2OC(C)(C)OC21 (centres undefined)	i	i	i	i	i
COc1ccc(C(c2nnnn2CC2CCCO2)N2CCN(c3ccccc3)CC2)cc1 (centres undefined)	i	i	i	i	i
COc1ccc(CN2CCC3CC2c2cc(-c4cccc(C)c4)ccc23)cc1 (centres undefined)	i	15µM	21µM	i	i
CCOc1cc(CNC(=O)c2ccc3nc(CCc4ccccc4)oc3c2)ccc1OC	nt	?	i	nt	nt
CSCCOC(=O)COc1ccc(/C=N/NC(=O)c2nn(C)cc2Cl)cc1	-69	?	i	i	i
O=C(N/N=C/c1cc(Cl)ccc1O)c1ccccc1Br	i	6.5µM	6.5µM	?	9.2µM
CCC1(C)Cc2c(sc3c2c(=O)n(C)c2nnc(SCCc4ccccc4)n32)CO1 (centres undefined)	i	23µM	?	i	i
Cc1cc(-c2ccccc2)nc(Oc2ccc(C(C)(C)C)cc2)c1S(C)(=O)=O	i	20.6µM	?	i	i
CC(=O)NC(C)(c1ccccc1)c1nc(-c2cccc(F)c2)cs1 (centres undefined)	nt	?	29µM	i	i
